# Several values for one entry are separate records, joined by “and”; a condition that tells them apart may be missing. Equal entries are not always repeated. Screen size: about 420,000 compounds; about 64,000 (15%) were called active. Not shown: some 27% with an inconclusive outcome. Not all results are given here. A number with no mark means an inactive call. Calls come from the whole dose curve; as a rule, active = well fitted inhibition curve with a large enough effect; inconclusive = small, poorly fitted or top-dose-only effect; inactive = flat fitted curve, though single readings scatter.
# Test: qHTS for Inhibitors of human tyrosyl-DNA phosphodiesterase 1 (TDP1): qHTS in cells in absence of CPT; note: nearly all actives have a fitted effect of over 55% in size
# Settings: DT40 Tdp1-/- hTDP1 cells, no CPT, ATP luminescence, 48 h; activity change, negative = growth inhibition: at 46.2 µM (top of the series)
# Method in brief: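 DT40 Tdp1-/-;hTDP1 cells, no CPT (DMSO vehicle only), 400 cells/well; compounds pin-transferred; ≥48 hr, 37 °C; CellTiter-Glo 30 min RT dark, luminescence read.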
# % is set by controls: 0 for no effect and ±100 for the full control effect; potency is the fitted concentration of half-maximal effect.
Structure (SMILES),"activity change, negative = growth inhibition",Potency
O=C(C1CCC1)N1CCN(S(=O)(=O)c2ccc([N+](=O)[O-])cc2)CC1,3.7%,–
CC(C)=CCN1CCN(CCCc2ccccc2)CC1CCO (stereo unspecified),–,inactive
CC1CCCCC1NC(=O)CN1CCC(O)(c2ccc3c(c2)OCO3)CC1 (stereo unspecified),-19.2%,–
CCN(CC)CCCNC(=O)CCn1nc(-c2ccc(Cl)cc2)ccc1=O,-12.9%,–
CCCS(=O)(=O)c1ncc(Cl)c(C(=O)Nc2scc(-c3ccccc3)c2C(=O)OCC)n1,–,3.66 µM (active)
CC(C)(C)C(=O)NC1CC2CCCC(C1)N2C(=O)Nc1ccccc1F (stereo unspecified),1.81%,–
CC1(C)CC(=O)C(CC(=O)N2CCC(Cc3ccccc3)CC2)C(=O)C1,-13.8%,–
COC(=O)c1scc(-c2ccc(C)cc2)c1S(=O)(=O)Nc1cc(Cl)c(OC)cc1OC,–,11.6 µM (active)
COC(=O)c1cccc(NC(=O)CN2CCC(NC(=O)c3cc(OC)c(OC)c(OC)c3)CC2)c1,–,16.4 µM (active)
CC(C)c1ccc(CC(=O)N2CCC2(C)C(=O)NS(=O)(=O)c2ccc(C(C)(C)C)cc2)cc1 (stereo unspecified),-8.67%,–
COc1ccc(NC(=O)Cn2c(=O)n(Cc3ccc(C(=O)NCc4ccccc4Cl)cc3)c(=O)c3ccccc32)cc1,-26.8%,–
CC1CCN(S(=O)(=O)c2ccc3[nH]c(=O)ccc3c2)CC1,-6.32%,–
CC1Cc2[nH][nH]c(=O)c2C(C2CC2)O1 (stereo unspecified),-1.73%,–
COc1ccc(CCc2nnc(CCC(=O)NCc3cnn(-c4ccccc4C)c3)o2)cc1,-0.135%,–
O=C(COC(=O)/C=C/c1ccc2c(c1)OCO2)NC1CCS(=O)(=O)C1 (stereo unspecified),14.5%,–
NC(=O)CN1CCCC1c1ccc2c(c1)OCCO2 (stereo unspecified),-8.83%,–
Oc1[nH]c2ccc(Br)cc2c1N=Nc1nn[nH]n1,0.673%,–
Cc1cccc(NC(=O)C2CCN(C(=O)NC3CCCCC3)CC2)c1,-3.04%,–
COc1ccc(C(=O)N(Cc2ccc(N(C)C)cc2)C2CCS(=O)(=O)C2)cc1 (stereo unspecified),-15%,–
CCCc1cc(=O)[nH]c(SCC(=O)N2C(C)CCCC2C)n1 (stereo unspecified),-4.08%,–
CCOC(=O)C1=NN(c2ccc(Cl)cc2)/C(=C/C2=NCCc3cc(OC)c(OC)cc32)S1,-3.61%,–
CCOC(=O)c1c(C)[nH]c(C)c1C(=O)CSc1nc(N)cc(N)n1,-4.75%,–
O=C1/C(=C\Nc2ccccc2)CCN1c1ncccn1,-14%,–
CC(C)(C)OC(=O)N/N=C/c1cn(-c2ccccc2)nc1-c1cccnc1,-26.1%,–
COc1ccc(NC(=O)CSc2nnc(C3CC3)n2C)cc1S(=O)(=O)N1CCCCC1,19.6%,–
COC(=O)[C@]12CCCCC=C1N(CCC1=CCCCC1)C(=O)[C@H](CC(=O)N1CCSCC1)C2,–,16.4 µM (active)

Structure (SMILES),"activity change, negative = growth inhibition",Potency
O=C(c1ccc2c(c1)OCO2)N1CCNc2ccccc2C1,-12.9%,–
CC(C)Cc1cc(C(=O)NCCc2ccccc2)no1,-11.1%,–
COC(=O)c1cc2c(N)c(C(=O)c3ccc(Cl)cc3)sc2nc1C(OC)OC,–,14.6 µM (active)
CCCOC(=O)c1[nH]c2c(c1C)C(=O)CC(c1cc(OC)c(OC)c(OC)c1)C2 (stereo unspecified),–,4.61 µM (active)
COc1ccc(S(=O)(=O)N2CCN(CC(=O)N3c4ccccc4CC3C)CC2)cc1OC (stereo unspecified),-5.83%,–
COC(=O)c1sc(N)c(C(=O)OC)c1COC(=O)CNS(=O)(=O)c1ccc(C)cc1,3.93%,–
CNC(=O)N1c2ccccc2C=Cc2ccccc21,-7.48%,–
O=C(N/N=C/c1cccc(O)c1)c1cc2c(ccc3ccccc32)o1,-11.2%,–
CCN(CC(=O)Nc1ccc(S(=O)(=O)N2CCCC2)cc1)CC(=O)Nc1cccc(OC)c1,-6.85%,–
Cc1ccc(-c2cc(C(=O)Nc3nn[nH]n3)c3ccccc3n2)c(C)c1,1.44%,–
COc1ccc(NC(=S)Nc2ccc(S(N)(=O)=O)cc2)c(C)c1,-13.9%,–
CCNC(=O)CC1C(=O)N(c2ccc(F)cc2)C(=O)N1Cc1cccs1 (stereo unspecified),6.76%,–
Cc1ccc(-c2onc(C)c2C)cc1S(=O)(=O)Nc1ccccn1,-25.3%,–
Cc1ccc(NC(=O)CCNC(=O)c2ccc([N+](=O)[O-])cc2)cc1S(=O)(=O)N1CCOCC1,-13.7%,–
CCCNc1c(N)c(=O)c1=O,-1.28%,–
OC[C@@H]1CN(Cc2ccc(-c3ccccc3)cc2)C[C@H](n2cnc3c(NC4CCCC4)ncnc32)O1,–,1.3 µM (active)
CC12CN(NC(=O)c3ccc(Cl)cc3)C3(C#N)CC1CCC23C (stereo unspecified),-7.9%,–
Cc1ccc(NC(=O)NNC(=O)c2sccc2-n2cccc2)cc1,-19.7%,–
CCN1C(=O)c2ccccc2Sc2ccc(NC(=O)Cc3ccc(OC)cc3)cc21,-21.6%,–
Cc1ccc(S(=O)(=O)N(CC(=O)Nc2ccc(Cl)cc2Cl)c2ccccc2C)cc1,–,11.6 µM (active)
COC(=O)c1ccc2nc(-c3ccc(Cl)cc3)c(Cc3cccc(F)c3)n2c1,–,23.1 µM (active)
O=C(O)C(NS(=O)(=O)c1cccc2nsnc12)c1ccccc1 (stereo unspecified),9.14%,–
O=C1NC(c2ccncc2)Nc2sc3c(c21)CCCC3 (stereo unspecified),-11.1%,–
CCOc1ccc(C(=O)CCN2CCOCC2)cc1,–,20.6 µM (active)
CCc1nc2c(=O)[nH]cnc2o1,-5.21%,–
Nc1nc(Br)c2ccccc2c1-c1ccc(F)cc1,-14.7%,–

Structure (SMILES),"activity change, negative = growth inhibition",Potency
Cc1csc(SCC(=O)Nc2sccc2C#N)n1,-11.8%,–
Cc1cc(Cl)c(S(=O)(=O)Nc2ccc3c(c2)OCCO3)cc1OCC(N)=O,-29.7%,–
CCOC(=O)C1C(=O)NC(N2CCN(c3ccccc3)CC2)=NC1c1ccco1 (stereo unspecified),-19.7%,–
CC(CO)N1CCS(=O)(=O)CC1 (stereo unspecified),-14%,–
CCOCCCN1C(=O)CN(C2CCCCC2)C(=O)C1c1ccc(OCC)c(OC)c1 (stereo unspecified),-15.8%,–
CCCCCCCCCCOC(=O)Cn1c(COc2cccc(OC)c2)[n+](C)c2ccccc21,–,2.31 µM (active)
O=C(Nc1ccccc1F)c1ccccc1-c1ccccc1,-13.5%,–
CC(C)(O)C#Cc1ccc(C(=O)N2CCC(C(N)=O)(N3CCCCC3)CC2)cc1,-1.61%,–
CCOC(=O)c1c(NC(=O)CCl)sc(C(=O)N(CC)CC)c1C,–,13 µM (active)
O=C(NC1CCCC1)C1CC(=O)N(c2ccc(F)cc2)C1 (stereo unspecified),-12.7%,–
CCn1c2ccccc2c2nnc(N3CCN(c4cc(C)ccc4C)CC3)nc21,2.65%,–
COc1ccc(CCNC(=O)c2cnc3sc(N4CCCCCC4)nn3c2=O)cc1OC,–,8.2 µM (active)
COc1ccc(/C(O)=C2\C(=O)C(=O)N(Cc3ccco3)C2c2ccc(OC)cc2OC)cc1 (stereo unspecified),-12.4%,–
Cc1cc(C)c(S(=O)(=O)N2CCC(C(=O)OCc3c(C)noc3C)CC2)c(C)c1,2.1%,–
CCN(CC)c1ccc([N+](=O)[O-])cc1C(=O)O,-14.5%,–
COc1cc2sc(C)nc2cc1C,2.23%,–
Cc1nn2cc(-c3ccc(Cl)cc3)cnc2c1Br,-22.4%,–
CN(C)/C=C(\C#N)C(=O)c1cccnc1Oc1ccc(F)cc1F,-1.4%,–
O=C(NC1CCN(C(=S)NCc2ccco2)CC1)c1ccc(F)cc1,-16.2%,–
Clc1ccc(C(Cn2ccnc2)OCc2ccsc2Cl)c(Cl)c1 (stereo unspecified),–,16.8 µM (active)
CN(C)CC(O)COc1ccc(C(C)(C)c2ccc(OCC(O)CN(C)C)cc2)cc1 (stereo unspecified),–,17.8 µM (active)
Nc1cc(=O)c2[nH]cnc2[nH]1,3.63%,–
CCCOc1ccc(C(=O)CCC(=O)OC(C)C(=O)Nc2ccc(NC(C)=O)cc2)cc1 (stereo unspecified),-9.79%,–
CCCN(C(=O)CSc1nnnn1C)c1c(N)n(Cc2ccccc2)c(=O)[nH]c1=O,-8.42%,–
Cc1cc(NC(=O)CSCC(=O)NC(C)c2ccccc2)no1 (stereo unspecified),4.75%,–
Cc1ccsc1-c1cc(C(=O)O)c2c(ccc3ccccc32)n1,5.58%,–

Structure (SMILES),"activity change, negative = growth inhibition",Potency
COCCn1cnnc1SCC(=O)Nc1cccc(S(=O)(=O)N2CCCCC2)c1,-10.9%,–
N#CC1=C(N)OC2=C(C(=O)CCC2)C1C1CC=CCC1 (stereo unspecified),-29%,–
O=C(CSc1nccn1-c1ccc(F)cc1)Nc1cccc2ccccc12,–,14.6 µM (active)
Cc1ccc2[nH]c(=O)c(CN(CC3COCCO3)C(=O)Nc3ccccc3C)cc2c1 (stereo unspecified),-28.1%,–
O=C(COC(=O)c1cccc(Cl)c1Cl)NC1CCCCCC1,1.05%,–
COc1ccc(NC(=O)CCCOc2ccc(C(C)=O)cc2)cc1S(=O)(=O)N1CCCCC1,–,25.9 µM (active)
C/C(N)=C(/C#N)C(=O)COC(=O)C1CCN(C(=O)c2ccc(Cl)cc2)CC1,-29.6%,–
CC(C)(C)c1ccc(C(=O)N2CCC(c3nc(-c4ccc(S(=O)(=O)N5CCCC5)cc4)no3)CC2)cc1,–,20.6 µM (active)
CC1=C(C(N)=O)C(c2ccc(Br)cc2)n2ncnc2N1 (stereo unspecified),-12.6%,–
O=S(=O)(c1ccc(NC(=S)NN=C(C2CC2)C2CC2)cc1)N1CCOCC1,-8.48%,–
CCCCc1c(-c2ccc(Br)cc2)ncn1CCc1ccccc1OC,–,1.3 µM (active)
O=C(CSc1ccccc1)Nc1cc(Cl)ccc1Oc1ccccc1,-19.9%,–
C=CCn1c(CCNC(=O)c2ccccc2F)nnc1SCC(=O)Nc1ccc(OC)cc1,-22.4%,–
CCN(CC)c1ccc2cc(C(=O)O)c(=O)oc2c1,-13.5%,–
O=C(Nc1ccccc1N1CCOCC1)c1ccncc1,-5.12%,–
CCOc1cc2[nH]c(=O)n(CCC(=O)NCc3ccc(OC)cc3)c(=O)c2cc1OCC,0.129%,–
Cc1cc(C)c2[nH]c(=O)c(CN(Cc3ccccc3)C(=S)NCCCN(C)C)cc2c1,–,16.4 µM (active)
COCCNC(=S)N1CCC(NC(=O)C23CC4CC(CC(C4)C2)C3)CC1,-11.4%,–
COc1cccc(C(=O)Nc2ccc3oc(-c4ccc5ccccc5c4)nc3c2)c1,–,10.3 µM (active)
COc1ccc2[nH]c(C(=O)N3CCN(C)CC3)c(C)c2c1,4.91%,–
COc1cc(-c2c(-c3ccc4c(c3)OCO4)noc2C)ccc1F,–,17.8 µM (active) and 16.4 µM (active)
CCCCN(CC(=O)NC(C)(C)C)C(=O)C(=O)Nc1ccc2c(c1)OCCO2,-4.3%,–
CS(=O)(=O)N(CC(=O)N1CCc2ccccc2C1)c1ccc(Br)cc1,-22.6%,–

# Reference: PubChem BioAssay AID686978 (National Center for Advancing Translational Sciences (NCATS), 2013)
